Experimental data as given in PubChem BioAssay (NCATS).
Results filed as inconclusive are left out. Where a call stands in place of a potency, no number is given. The source made the active and inactive calls. Calls follow the shape of the dose curve; as a rule, active = well fitted inhibition curve with a large enough effect; inconclusive = small, poorly fitted or top-dose-only effect; inactive = no such curve, though single readings can be large or run the other way.

These molecules were tested against Retinaldehyde dehydrogenase 3 (Homo sapiens) (UniProt P47895) (assay: qHTS for Inhibitors of the Aldehyde Dehydrogenase Family (ALDH1A3) Primary screen (AID 2061315)). Settings: ALDH inhibition qHTS; series mostly up to 56 µM.
In the case of `CC(CCC1(O)OC2CC3C4CC=C5C[C@@H](O[C@@H]6O[C@H](CO)[C@@H](O[C@@H]7O[C@@H](C)[C@H](O)[C@@H](O)[C@H]7O)[C@H](O)[C@H]6O[C@@H]6O[C@@H](C)[C@H](O)[C@@H](O)[C@H]6O)CC[C@]5(C)C4CC[C@]3(C)[C@@]2(O)[C@@H]1C)CO[C@@H]1O[C@H](CO)[C@@H](O)[C@H](O)[C@H]1O` (stereo not given in full), the Potency is reported as “inactive”.
For `C=C1C[C@]23C[C@H]1CC[C@H]2[C@]1(C)CCC[C@@](C)(C(=O)O)[C@H]1[C@@H]3C(=O)O`, the Potency was “inactive”.
`Nc1c(S(=O)(=O)c2ccccc2)c2nc3ccccc3nc2n1-c1ccc(F)cc1` was tested, and the Potency was “inactive”.
`Cc1cc(O[C@@H]2O[C@H](COC(=O)CC(=O)O)[C@@H](O)[C@H](O)[C@H]2O)c(C(C)C)cc1O` was tested, and the Potency was “inactive”.
In the case of `CCCCS(=O)(=O)N[C@@H](Cc1ccc(OCCCCC2CCNCC2)cc1)C(=O)O`, the Potency is reported as “inactive”.
With `CCN(CCNC(=O)Nc1ccccc1Br)c1cccc(C)c1` the Potency was “inactive”.
`COCC1OC(OC(C)(C)C2CCC3(C)C=C(C4CCC5C4(C)CC(O)C4OC(C(C)(C)OC6OC(CO)C(O)C(O)C6NC(C)=O)CCC45C)CCC3O2)C(NC(C)=O)C(O)C1O` (stereo not given) was tested, and the Potency was “inactive”.
For `CC(NC(=O)c1ccccc1N)C(=O)O` (stereo not given), the Potency was “inactive”.
`NC(N)=NC(=O)c1cnn(-c2cccc3ncccc23)c1C1CC1` was tested, and the Potency was “inactive”.
With `CC1=C2C[C@@]3(C)[C@@H](CCC[C@@H]3C)C[C@@]2(O)OC1=O` the Potency was “inactive”.
In the case of `CC(C)[C@@H](C(=O)O)N1Cc2c(cc(O)c3c2O[C@]2(C3)[C@H](C)CCC3C(C)(C)[C@H](O)[C@H](O)C[C@@]32C)C1=O` (stereo not given in full), the Potency is reported as “inactive”.
`COC(=O)C[C@@H]1C(C(=O)O)=CO[C@@H](O[C@@H]2O[C@H](CO)[C@@H](O)[C@H](O)[C@H]2O)/C1=C\COC(=O)/C=C\c1ccccc1` was tested, and the Potency was “inactive”.
For `CC(C)[C@H]1CC[C@@]2(O)COC(=O)[C@H]2[C@@H]1/C=C(\CO)C(=O)O`, the Potency was “inactive”.
In the case of `O=C(CCCCc1ccc2ccccc2c1)C(F)(F)F`, the Potency is reported as “inactive”.
For `O=C(Cc1ccc(Cl)cc1)Nc1cnccc1C(=O)O`, the Potency was “inactive”.
For `COC(=O)C1=COC(OC2OC(CO)C(O)C(O)C2O)C2C(C)C(OC(=O)/C=C/c3ccc(O)cc3)C(O)C12` (stereo not given), the Potency was “inactive”.
For `CC(=O)NC(C(=O)OC1CCC(C)(C)C2CC=C3C(=O)OCC3(O)C12C)C(C)C` (stereo not given), the Potency was “inactive”.
`CCC(C)C(=O)O[C@H]1[C@H](O)[C@@]2(COC(C)=O)C(CC1(C)C)C1=CCC3[C@@]4(C)CC[C@H](O[C@@H]5O[C@H](C(=O)O)[C@@H](O)[C@H](O)[C@H]5O)[C@@](C)(CO)C4CC[C@@]3(C)[C@]1(C)C[C@@H]2O` (stereo not given in full) was tested, and the Potency was “inactive”.
With `C=C[C@]1(C)C[C@H](O)[C@H]2C(=C)C(=O)O[C@@H]2[C@H]1C(=C)CO` the Potency was “inactive”.
With `O=C(O)c1cc(O[C@@H]2O[C@H](CO)[C@@H](O)[C@H](O)[C@H]2O)ccc1O` the Potency was “inactive”.
For `CC(C)(O)c1ccc2c(c1)C(=O)C[C@H]1[C@](C)(C(=O)O)CCC[C@]21C`, the Potency was “inactive”.
`C=CCc1ccc(O[C@@H]2O[C@H](CO[C@@H]3O[C@@H](C)[C@H](O)[C@@H](O)[C@H]3O)[C@@H](O)[C@H](O)[C@H]2O)cc1` was tested, and the Potency was “inactive”.
`COc1ccc2c(c1)OC[C@]1(O)c3cc4c(cc3O[C@H]21)OCO4` was tested, and the Potency was “inactive”.
In the case of `CC1OC(OC2C(C)OC(OC3C(O)C(CO)OC(O[C@H]4CC[C@@]5(C)C(CC[C@]6(C)C5CC=C5C7[C@@H](C)[C@H](C)CC[C@]7(C(=O)O)CC[C@]56C(=O)O)C4(C)C)C3O)C(O)C2O)C(O)C(O)C1O` (stereo not given in full), the Potency is reported as “inactive”.
In the case of `CC1(C)CC[C@]2(C(=O)O)CC[C@]3(C)C(=CCC4[C@@]5(C)CC[C@H](O[C@@H]6O[C@H](C(=O)O)[C@@H](O[C@@H]7OC[C@@H](O)[C@H](O)[C@H]7O)[C@H](O)[C@H]6O)C(C)(C)C5CC[C@]43C)C2C1O` (stereo not given in full), the Potency is reported as “inactive”.
For `O=C(/C=C/c1ccc(O)cc1)OC[C@H]1O[C@@H](OC(=O)/C=C/c2ccccc2)[C@H](O)[C@@H](O)[C@@H]1O`, the Potency was “inactive”.
`COc1cc(O)c2c(c1)C1=CC(O)C(O)CC1(C)OC2=O` (stereo not given) was tested, and the Potency was “inactive”.
With `CC(C)OC(=O)N1CCC(Oc2ncnc3c2cnn3-c2ccc(S(C)(=O)=O)cc2F)CC1` the Potency was “inactive”.
`CC1(O)CC(O)C2C(C(=O)O)=COC(OC3OC(CO)C(O)C(O)C3OC(=O)/C=C/c3ccc(O)cc3)C21` (stereo not given) was tested, and the Potency was “inactive”.
`COc1cc(O)c([C@@H](CC(=O)N2CC(C)CC(C)C2)c2ccc3c(c2)OCO3)c(OC)c1` (stereo not given in full) was tested, and the Potency was “inactive”.
